Source: PubChem BioAssay
KCNH2 3.1 inh: inhibitors of human KCNH2 3.1 potassium channel isoform. U2OS KCNH2 3.1, thallium flux FluxOr; active compounds read low. activity change, % (tested at about 1.8 µM). actives 0.95% (n = 340,000). AID 720553;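 active means maximum activity change below -70%; inconclusive means maximum activity change from -70% to -50%; inactive means maximum activity change above -50%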;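 further: thallium influx rate constant from kinetic fluorescence after stimulation buffer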
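Thallium flux via FluxOr fluorescence (Red40 quencher, 45 min loading) in U2OS cells virally expressing the KCNH2 3.1 isoform (1.77 x 10^8 /mL virus, overnight at 37 C). Rate constants from 2-min kinetic reads post-stimulation, normalised to positive and negative controls.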
hERG WT inh: inhibitors of human wildtype KCNH2 potassium channel. activity change, % at 1.84 µM. actives 0.37% (n = 340,000). Q12809. U2OS, BacMam KCNH2, thallium flux FluxOr; active compounds read low;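 active means maximum activity change below -70%; inconclusive means maximum activity change between -70% and -50%; inactive means maximum activity change above -50%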
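U2OS cells were transduced with wild-type KCNH2 virus (2.03 x 10^8 / mL) for 4 h at room temperature, then cultured overnight at 37 C. Thallium flux was read with FluxOr dye. Rate constants were normalized to DMSO controls.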
Apoferritin bind: candidate novel general anesthetic via apoferritin binding | P02791 | apoferritin/1-aminoanthracene competitive binding, fluorescence | Potency, µM (titrated, usually from 77.5 µM), hits mostly inhibitors | actives 0.074% (n = 350,000); further: nearly all actives have a fitted effect of over 20% in size
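10 uM apoferritin + 50% sat. 1-AMA, PBS; cpd 10 min RT; Ex380/Em535 endpoint; normalized to free probe vs complex; 4-param Hill fit; propofol titration as pos. ctrl.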
ASM inhibitor: inhibitors of human secretory acid sphingomyelinase. P17405. placental ASM, HMU-PC fluorogenic substrate, 60 min. Potency, µM (highest dose often 57.5 µM), actives largely listed as inhibitors. actives 0.006% (n = 340,000)
Target sequence (P17405 47-631 limits assumed): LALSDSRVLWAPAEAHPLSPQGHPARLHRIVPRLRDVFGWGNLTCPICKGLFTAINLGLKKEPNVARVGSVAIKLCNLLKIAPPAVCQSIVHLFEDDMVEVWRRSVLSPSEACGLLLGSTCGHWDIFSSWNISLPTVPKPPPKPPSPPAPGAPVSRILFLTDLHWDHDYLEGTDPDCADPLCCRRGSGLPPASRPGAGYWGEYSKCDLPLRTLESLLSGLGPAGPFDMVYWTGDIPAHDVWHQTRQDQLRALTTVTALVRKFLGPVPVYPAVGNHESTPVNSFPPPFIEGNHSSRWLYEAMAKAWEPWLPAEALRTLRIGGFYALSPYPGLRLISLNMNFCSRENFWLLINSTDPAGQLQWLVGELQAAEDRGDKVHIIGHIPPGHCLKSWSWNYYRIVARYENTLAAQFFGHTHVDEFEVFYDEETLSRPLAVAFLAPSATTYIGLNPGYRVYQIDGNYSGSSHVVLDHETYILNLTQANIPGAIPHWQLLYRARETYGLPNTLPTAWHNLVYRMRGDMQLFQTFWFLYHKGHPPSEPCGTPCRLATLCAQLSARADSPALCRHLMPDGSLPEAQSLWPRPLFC
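Steps: dispense placental human ASM, pin compound, wait 10 min at room temperature, add HMU-PC0 substrate at 9 uM final, incubate 60 min at 37 °C, add stop solution raising pH to 10, read fluorescence.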
IDH1 R132H inh: human IDH1 R132H inhibition; O75874; IDH1-R132H enzyme, NADPH consumption, diaphorase/resazurin fluorescence; Potency, µM (titrated, usually from 76.6 µM), usual class: inhibitors; actives 0.093% (n = 390,000); further: nearly all actives have a fitted effect of over 65% in size
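IDH1-R132H (0.5 ug/mL) preincubated 30 min with compound, then NADPH (0.016 mM) and alpha-KG (2 mM) added; 80 min at RT, pH 7.5. Remaining NADPH coupled via diaphorase/resazurin to fluorescence (540/590 nm); concentration-response curves normalized to no-enzyme control.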
IDH1 autofl: autofluorescence interference, mutant IDH1 hit counter-screen; Resorufin detection reagent fluorescence interference, cell-free; shares compounds with IDH1 R132H inh; inhibition of signal, % at 51.2 µM; AID 623980; 750 tested, under 10 active
WT IDH1 inh: wild-type IDH1 (human) inhibition counterscreen; shares compounds with IDH1 R132H inh; WT IDH1 enzyme, NADPH diaphorase/resazurin fluorescence; Potency, µM (series often up to 115 µM), most hits filed as inhibitors; actives 9% (n = 750); AID 623995; further: nearly all actives have a fitted effect of over 55% in size
mIDH1 confirm: confirmation of human mutant IDH1 inhibitors; AID 624002; shares compounds with IDH1 R132H inh; Potency, µM (highest dose often 76.6 µM), hits mostly inhibitors; actives 83% (n = 750); IDH1 R132H enzyme, NADPH diaphorase/resazurin fluorescence; further: nearly all actives have a fitted effect of over 50% in size
Hits are given with their value; . = inactive; ? = inconclusive; / = no result given; [ ] = another dose, or the depositor's remark. Only some compounds are listed: those with a hit (about 1.2% of all), similar ones and a draw of the others. Unless noted, the call rests on the fitted dose curve; in most records, active means well fitted curve in the direction sought with a large enough effect; inconclusive means small, poorly fitted or top-dose-only effect, or another doubt; inactive means no such curve, though single readings can be large; an effect the other way counts as inactive or inconclusive.

SMILES	KCNH2 3.1 inh	hERG WT inh	Apoferritin bind	ASM inhibitor	IDH1 R132H inh	IDH1 autofl	WT IDH1 inh	mIDH1 confirm
O=C(CCN1CCN(CCO)CC1)Nc1ccccc1	.	.	.	.	.	/	/	/
CCCCn1cc(S(=O)(=O)c2ccc(C)c(C)c2)c(=O)c2cc(F)c(N3CCN(C)CC3)cc21	/	/	.	/	.	/	/	/
CC1=CC(C)(C)N2C(=O)C3(C(C#N)=C(N)OC4=C3C(=O)CCC4)c3c(C)c(C)cc1c32 (centres undefined)	.	.	.	.	.	/	/	/
CCOc1ccc(NC(=O)Cn2nc(CC)n3c(cc4sccc43)c2=O)cc1	/	/	.	/	.	/	/	/
O=C(NC1CCCC1)C(c1ccncc1)N(C(=O)Cc1cccs1)c1ccccc1 (centres undefined)	.	.	.	.	?	.	.	?
Cc1cccc(N(C(=O)c2snc(C(N)=O)c2N)C(C(=O)NCc2ccccc2)c2ccncc2)c1 (centres undefined)	.	.	.	.	?	.	.	35µM
Cc1cccc(OCC(=O)Nc2ccccc2C(=O)OCc2cc(=O)n3nc(C)sc3n2)c1	/	/	.	/	.	/	/	/
COCc1nn2cc(-c3ccc(C)cc3)nc2s1	/	/	.	/	.	/	/	/
CC1CN(C(=O)c2ccc(NS(=O)(=O)c3ccc(C(C)(C)C)cc3)cc2)CC(C)O1 (centres undefined)	.	.	.	.	?	.	.	35µM
Cc1ccc(N(C(=O)CCC(=O)Nc2cc(C)on2)C(C(=O)NC2CCCC2)c2ccccc2)cc1 (centres undefined)	.	.	.	.	?	.	.	22µM
CCc1ccc(C(=O)c2cn(Cc3ccc(F)cc3)c3cc(OC)c(OC)cc3c2=O)cc1	/	/	?	/	?	.	.	?
CCCN1C(=O)c2[nH]nc(-c3cc(Cl)c(C)cc3O)c2C1c1ccc(O)c(OC)c1 (centres undefined)	.	.	.	.	26.1µM	.	?	28.2µM
N#CC(C#N)=C1C(=O)N(CCN2CCOCC2)c2ccccc21	.	.	.	.	?	.	.	45µM
CC(C)c1ccc(NC(=O)c2ccc(CN3CC(=O)N4CCCCC4C3=O)cc2)cc1 (centres undefined)	/	/	.	/	.	/	/	/
Nc1nc(Nc2cccc(F)c2)nc(NCc2ccco2)c1[N+](=O)[O-]	.	.	.	.	?	.	.	32µM
CC1CC=CC2C1C(=O)N(Cc1ccccc1)C2c1ccc(-c2ccc(N(C)C)cc2)cc1F (centres undefined)	/	/	.	/	/	/	/	/
COc1cccc(C(C(=O)NC2CCCCC2)N(C(=O)Cc2cccs2)c2ccc(-n3cnnn3)c(OC)c2)c1 (centres undefined)	.	.	.	.	?	.	.	8.9µM
CC1=CC(C)(C)N2C(=O)C3(C(C#N)=C(N)Oc4cc(O)ccc43)c3c(C)c(C)cc1c32 (centres undefined)	/	.	?	?	23µM	.	.	20µM
CC(C)c1nc(N2CCOCC2)c(C#N)c2c1CCCC2	.	.	.	.	?	.	.	35µM
COc1cccc(C2c3c(-c4ccccc4)n[nH]c3C(=O)N2c2ccc(C(=O)O)cc2)c1 (centres undefined)	.	.	.	.	?	.	?	20µM
Oc1c(C(c2ccccc2Cl)N2CCCC2)sc2nc(-c3ccco3)nn12 (centres undefined)	/	/	.	/	.	/	/	/
C=CCn1cc(C(=O)NCc2ccco2)c(=O)c2cc(S(=O)(=O)N3CCCCCC3)ccc21	/	.	?	.	?	.	.	16µM
COc1cccc(NC(=O)c2sc3nc(N4CCOCC4)c4c(c3c2N)CCCC4)c1	.	.	.	.	?	.	.	7.1µM
CCN(CC)S(=O)(=O)c1cc(NC(=O)CNc2cccc(S(=O)(=O)N3CCOCC3)c2)ccc1C	.	.	/	.	?	.	.	28µM
Cc1cc(C)cc(N(C(=O)CCC(=O)Nc2cc(C)on2)C(C(=O)NC2CCCC2)c2ccco2)c1 (centres undefined)	.	.	.	.	?	.	.	25µM
SMILES	KCNH2 3.1 inh	hERG WT inh	Apoferritin bind	ASM inhibitor	IDH1 R132H inh	IDH1 autofl	WT IDH1 inh	mIDH1 confirm
CCN(CC)c1ccc(NS(=O)(=O)c2ccc(-c3coc(C)n3)cc2)c(C)c1	/	/	.	/	.	/	/	/
CCOc1ccc(Nc2c(S(=O)(=O)c3ccccc3)cnc3ccc(CC)cc23)cc1	/	/	?	/	.	/	/	/
Clc1ccc(-c2csc(NNC3=NCCCCC3)n2)cc1	.	.	?	.	?	.	?	44.7µM
COc1ccc(OC2C(O)COC2/C=C/C#Cc2ccccc2)cc1 (centres undefined)	/	/	.[15.3 µM]	/	/	/	/	/
CCOC(=O)c1c(-c2ccc(C)o2)csc1NC(=O)CN1CCCCC1	.	.	.	.	.	/	/	/
COc1cc(/C=C2/NC(=O)N(Cc3ccccc3F)C2=O)ccc1Oc1ccc([N+](=O)[O-])cn1	.	.	.	.	.	/	/	/
Cc1cccc(N(C(=O)CCC(=O)Nc2cc(C)on2)C(C(=O)NC2CCCC2)c2ccc(C)o2)c1 (centres undefined)	.	.	.	.	.	/	/	/
CCOC(=O)c1ccc(CN(Cc2ccccc2C)S(=O)(=O)c2ccc(F)c(C)c2)cc1	/	/	.	/	.	/	/	/
CCOC(=O)c1cccc(NC(=O)COc2ccc([N+](=O)[O-])cc2)c1	.	.	?	.	.	/	/	/
C=N[C@H](C(=O)N[C@@H]1C(=O)N2[C@@H]1SC(C)(C)[C@@H]2C(=O)O)c1ccccc1	/	/	.	/	/	/	/	/
Oc1ccc(N=Nc2ccc3c(c2)OCCO3)c2cccnc12	.	.	.	.	.	/	/	/
O=P1(O)OP(=O)(O)OP(=O)(O)O1.[Al]	/	/	.	/	/	/	/	/
CCn1cc(C(=O)NCc2ccco2)c(=O)c2cc(S(=O)(=O)N3CC(C)CC(C)C3)ccc21 (centres undefined)	.	.	.	.	5.2µM	.	.	2.5µM
